# aSyn UTR act = Activators via SNCA 5'UTR binding, MLPCN | alpha-synuclein 5'UTR reporter, activators screen | activity score, % (tested at 7.5 µM), hits read low | 300,000 tested, 7.1% active | AID 1814, 2009; in the data active = activity score below about -60%
# Numbers stand for hits; – = inactive. Not all results are given here.
SMILES,aSyn UTR act
CCN(CC)c1ccc(C(=S)NC2CCCCC2)cc1,-64.0
CC(C)C(=O)NCCc1nc(-c2ccc(Cl)cc2)no1,-99
O=C(c1cc2cc(Cl)ccc2[nH]1)N1CCCCC1,-84.5
O=C(Cn1cc(SCc2ccccc2Cl)c2ccccc21)N1CCOCC1,-163
Cc1cccc(Nc2ncnc3ccccc23)c1,-98
Cc1ccc(NC(=S)Nc2cccc3ccccc23)cc1F,-85.6
C/C(=N\Nc1ccc(F)cc1F)c1cccs1,-88
CC(C)(C)n1cnc2cc(NC(=O)c3ccccc3)ccc21,-137
O=C(/C=C/c1ccc(F)cc1)NC(=S)NNC(=O)c1cnccn1,–
CCOC(=O)c1cnn(-c2ccc(C)cc2)c1N,-100
CC(C)(C)Nc1ncnc2c1cnn2-c1ccccc1,-104
O=C(NC(=S)Nc1ccc2ncccc2c1)c1ccccc1,-137.1
COc1ccc(OCc2cc(C(=O)N3CCN(CC4CC4)CC3)no2)c(Cl)c1,-87
N/C(=N\OC(=O)Cc1cccs1)c1ccc(Br)cc1,-106
CN1C(=O)/C(=C/C=C2\SCCN2C)N(C)C1=S,-177
C/C(N)=C(/C#N)C(=O)COC(=O)c1cc(C)n(-c2ccc(F)cc2)c1C,-109.1
Cc1c(NC(=O)c2ccccc2N)cccc1C(=O)O,-155
c1ccc(-c2nc3ccccc3o2)nc1,-70
C/C(=N\NC(=O)c1ccncc1)c1ccc(NC(=O)c2ccc(Cl)cc2)cc1,-115.9
CN(C)c1ccc(/C=C/C(=O)c2cc(Cl)ccc2O)cc1,-96
COc1cc2c(cc1OC)CN(C(=O)c1ccc([N+](=O)[O-])o1)CC2,-175
O=C(Nc1ccc(F)cc1)c1ccc(NC(=O)C2CCCO2)cc1 (centres undefined),-128
CCCCC(=O)NC(c1ccccc1OC)c1ccc2cccnc2c1O (centres undefined),–
Cc1ccc(CNC(=O)Nc2ccccc2)c(C)c1,-153
Cc1nc(NC(=O)c2ccc(F)cc2)nc2cc3c(cc12)OCO3,-120
SMILES,aSyn UTR act
CCC(=O)NC(c1ccccc1)c1nc2ccccc2[nH]1 (centres undefined),-79.1
N#C/C(=C/c1ccc(N2CCOCC2)o1)c1ccc(Br)cc1,-284
O=C(N/N=C/c1cn(-c2cccs2)nc1-c1ccccc1)c1ccccc1Cl,-63
COc1ccsc1NC(=O)OCc1ccc(Cl)cc1,-69
Cc1ccc(/C=N/Nc2ccc(Cl)nn2)cc1,-151
Clc1cccc(-c2cc3nc4c(c(NCc5ccco5)n3n2)CCCC4)c1,-115
O=C(OCC(=O)N1CCOCC1)c1cccc(F)c1,-87
CCN(CC)CCSc1nnc2c3ccccc3n(CCc3ccccc3)c2n1,-106
Nc1c2c(nc3sc4c(c13)CCCC4)CCCCCC2,-82.1
CN(C)c1ccc(/C=C2/SC(=O)N(CCN=C3NS(=O)(=O)c4ccccc43)C2=O)cc1,-66
Cn1c(SCc2ccccc2Cl)nc2ccccc21,-190
N#Cc1cc2c(nc1SCC(=O)Nc1sc3c(c1C#N)CCC3)CCC2,-141
COc1ccc2c(c1OC)CN1CCc3cc4c(cc3[C@@H]1[C@@H]2O)OCO4,-69.1
CCOc1cc(/C=C2\COc3ccccc3C2=O)cc(Br)c1OCC(=O)N(C)C,-121
CCCc1cc(C(=O)Nc2ccc(OC)cc2[N+](=O)[O-])cs1,-100.4
Cc1ccc(Cn2cccc(NC(=O)c3ccco3)c2=O)cc1,-78.5
CCOc1ccc(C2C(C(=O)c3ccc(C)o3)=C(O)C(=O)N2c2nc(C)c(C(=O)OC)s2)cc1 (centres undefined),-92.4
CCN(CC)C(=O)CSc1ncnc2sc(-c3ccccc3)cc12,-168
COc1ccc2nc(SCC(=O)N3CCCCC3)c(C#N)cc2c1,-107
Cc1c(/C=C/C(=O)c2cccs2)cnn1C,-125.0
O=C(Nc1ccccc1)C1=C[C@H](c2ccccc2)C[C@H](OCCCCO)O1,-147
CC(C)N(C(=O)CSc1ncnc2sc(-c3ccccc3)cc12)C(C)C,-88
Cc1ccc(C(=O)OCC(=O)c2c[nH]c3ccccc23)cc1NC(=O)c1ccco1,-70
Brc1csc(/C=N/Nc2nc3ccccc3s2)c1,-275
O=C(Nc1ccccc1Cl)c1ccn[nH]1,-90
SMILES,aSyn UTR act
S=C(NCc1ccccn1)Nc1cccc(Cl)c1,-73
S=C(NCCc1ccc(Cl)cc1)NC1CCCCC1,-111.3
Cn1c(C(=O)NCCc2c[nH]c3ccccc23)cc2sccc21,-237
CC1=C[C@@H](C)[C@@H](c2ccc(C(F)(F)F)cc2)OC1=O,-63.1
O=C(/C=C/c1ccco1)Nc1ccc(C(=O)N2CCOCC2)cc1,-75
Cc1c(NC(=O)c2ccc(Br)o2)cccc1C(=O)O,-86
COc1ccc(-c2nnc(SCC(=O)N3CCCC3)o2)c(OC)c1,-82.8
CSc1nc(N)nc(SCC(=O)c2ccccc2)c1C#N,-76.0
CCn1cnc2cc(NC(=O)c3cccs3)ccc21,-109
COc1ccccc1N(Cc1ccccc1)S(=O)(=O)c1cccc(C(=O)Nc2ccc(C(C)=O)cc2)c1,-88
O=C(Nc1ccc(OCC(F)(F)C(F)F)c(C(F)(F)F)c1)c1ccccc1,-101
COc1ccc(C(=O)Nc2ccc3ccccc3c2)cc1OC,-176
CCOC(=O)c1ccc(-c2ccc(/C=N/NC(=O)Cc3nnc(N)s3)o2)cc1,-83
Cc1ccc(C=Nc2ccc(N(C)C)cc2)o1,-139
Cc1ccc(/C=C/C(=O)Nc2cccc3cccnc23)o1,-132
C/C(=N\NC(=O)COc1ccccc1)c1cccs1,-85
O=C1c2ccccc2NC(c2ccc(O)cc2)N1/N=C/c1ccc(O)cc1 (centres undefined),-122
Cc1ccc(NC(=O)c2cc3ccccc3cc2O)cc1,-179
CC(=O)Nc1cccc(-c2csc(Nc3ccc(C)cn3)n2)c1,-66
Nc1c(C(=O)C2CC2)sc2nc3c(cc12)CCC3,-161
FC(F)(F)c1cc(-c2ccco2)nc(NCCc2ccccc2)n1,-92
COC(=O)c1ccc(COc2ccc3c(c2)CCC3)o1,-130.2
COc1ccc(Cn2c(SCc3ccc(C)cc3)nc3cc(OC)c(OC)cc3c2=N)cc1Cl,–
O=C(Nc1csc([N+](=O)[O-])c1)Nc1ccccc1Cl,-89
Cc1cccc(C)c1OCc1cc(C(=O)N2CCC(C3CCCCC3)C2)no1 (centres undefined),-159.0
SMILES,aSyn UTR act
Cc1nc(-c2ccc(NC(=O)c3ccco3)cc2)cs1,–
Oc1ccc2ccccc2c1/C=N/Nc1nnc(-c2ncc[nH]2)c2ccccc12,–
O=C(Nc1ccc2oc(-c3ccccc3F)nc2c1)c1ccccc1F,-188
Cc1nn(C)cc1CNC(=O)Nc1cccc(Cl)c1,-169
CCCOc1ccc(C(=O)NC(=S)Nc2nc3ccccc3s2)cc1,-246.8
O=C1NC(c2ccccc2Cl)=N/C1=C/c1ccco1,-142.1
CCC(C)c1ccc(NC(=O)c2cccs2)cc1 (centres undefined),-71
O=[N+]([O-])c1cc(-c2nc(-c3ccncc3)no2)cc([N+](=O)[O-])c1,-118
N/C(=N\OC(=O)c1cc(Br)ccc1Cl)c1cccnc1,-215
COc1cc(Cl)ccc1OCc1cc(C(=O)NCc2cc(C(C)C)no2)no1,-147.1
CC1=CC(=C2C(=O)c3ccccc3C2=O)C=C(C)N1Cc1ccco1,-216.7
CCOc1ccc(C2=Nc3ccccc3C(c3ccc(N4CCOCC4)cc3)=NN2)cc1,-94.5
CCN(CC)S(=O)(=O)c1cccc(C(=O)Nc2cccc(C)c2)c1,-124
O=C(CCCC(=O)N1CCN(c2ccccc2F)CC1)c1ccccc1,-76
Cc1ccc2oc(/N=C(\N)NC(=O)C(C)(C)C)nc2c1,–
C=CCSc1ncnc2c1oc1nc3c(cc12)COC(C)(C)C3,-141
COc1ccc2c(c1)O/C(=C\c1sccc1C)C2=O,-198
CCCCc1noc2c1/C(=N\O)CC(c1ccccc1)C2 (centres undefined),-77.5
CC(=O)Nc1cccc(C(=O)/C=C/c2cccs2)c1,-117
O=C(Cc1cccs1)N/N=C/C=C/c1ccccc1[N+](=O)[O-],-99
